Assay results reported in PubChem BioAssay (Tox21).
Results filed as inconclusive are left out. Entries that show only a call come without a potency. The source made the active and inactive calls. The call rests on the fitted dose curve; in most records, active means well fitted cell-killing curve with a large enough effect in the repeat runs (not every such curve was filed as active); inconclusive means weak or mixed curves, or effect the other way; inactive means no such curve, though single readings can be large or run the other way.

Assay: qHTS assay to identify small molecule antagonists of the farnesoid-X-receptor (FXR) signaling pathway - cell viability counter screen (AID 743221); further: nearly all actives have a fitted effect of over 50% in size
Conditions: FXR-bla HEK293T viability, CellTiter-Glo luminescence, 16 h; series mostly up to 62.6 µM
Excerpt: National Center for Advancing Translational Sciences [NCATS]
NIH Chemical Genomics Center [NCGC]
U.S. Environmental Protection Agency [EPA]
National Institutes of Environmental Health Sciences [NIEHS]
National Toxicology Program [NTP]
U.S. Food and Drug Administration [FDA]
The farnesoid-X-receptor (FXR), a nuclear hormone receptor, is highly expressed in liver, intestine, kidney and adrenal cortex. Natural ligands of FXR are the bile acids (Cholic acid, Chenodeoxy cholic acid etc). FXR is an important regulator of diverse metabolic pathways, including the bile acid homeostasis, lipid and glucose metabolisms. FXR regulates the expression of target genes by binding either as a monomer or as a heterodimer with the retinoid X receptor (RXR). Numerous studies have reported that FXR exerts protective function during cholestasis, diabetes, liver regeneration, and cancer. To identify compounds that inhibit FXR signaling, GeneBLAzer FXR-UAS-bla HEK 293T cell line (Invitrogen, Carlsbad, CA) containing a beta-lactamase reporter gene under the control of a UAS response element was used to screen the Tox21 10K compound library. The cytotoxicity of the Tox21 compound library against the FXR-bla cell line was tested in parallel by measuring the cell viability using CellTiter-Glo assay in the same wells.
Tox21 Assay Protocol Summary:
FXR-bla cells were dispensed at 5000 cells/5uL/well in 1536-well black wall/clear bottom plates using a Multidrop Combi (Thermo Fisher Scientific, Waltham, MA) dispenser. After the assay plates were incubated at 37 C and 5% CO2 for 5 h, 23 nL of compounds dissolved in DMSO, positive controls or DMSO only was transferred to the assay plate by a Pintool station (Kalypsys, San Diego, CA), followed by addition of 1 uL Chenodeoxycholic acid (50 uM, final concentration in the wells). The assay plates were incubated at 37C for 16 h. After 1 uL of LiveBLAzerTM B/G FRET substrate was added using a Bioraptr Flying Reagent Dispenser (FRD) workstation (Beckman Coulter, Indianapolis, IN), the plates were incubated at room temperature for 2 h, and fluorescence intensity was measured by an Envision plate reader (PerkinElmer, Shelton, CT). For cell viability readout that measures cytotoxicity, 4uL/well of CellTiter-Glo reagent was added into the assay plates using a Bioraptr FRD. After 30 min incubation at room temperature, the luminescence intensity in the plates was measured using a ViewLux plate reader (PerkinElmer).

Row | Compound | Potency
1 | CCSC(=O)N(CC)CC | inactive
2 | COc1cc(NC(C)CCCN)c2ncccc2c1 (stereo not given) | inactive
3 | COc1ccc(C2C(=O)c3ccccc3C2=O)cc1 | inactive
4 | CC(C)(C)S | inactive
5 | Cc1cn([C@H]2C[C@H](F)[C@@H](CO)O2)c(=O)[nH]c1=O | inactive
6 | CC(=O)OCCC1CCCCC1 | inactive
7 | C=CCOC(=O)COCCC(C)C | inactive
8 | CCCCCCC(O)CCCCCCCCCCC(=O)OC (stereo not given) | inactive
9 | COc1cc(S(=O)(=O)Nc2ccccc2)c(OC)cc1N | inactive
10 | CC1CCC(C(C)CS)CC1S (stereo not given) | inactive
11 | COc1cc(C(C)=O)ccc1OCCCN1CCC(c2noc3cc(F)ccc23)CC1 | inactive
12 | COc1ccc(N)c([N+](=O)[O-])c1 | inactive
13 | CC(C)c1ccc(C(=O)N=C(N)N)cc1S(C)(=O)=O | inactive
14 | O=C(O)/C=C/c1ccc(O)c(O)c1 | inactive
15 | Cc1ccc(NC(=O)N(C)C)cc1NC(=O)N(C)C | inactive
16 | O=S(=O)(O)CO | inactive
17 | O=CNNC=O | inactive
18 | CC(C)C(=O)OCCOc1ccccc1 | inactive
19 | Cc1ccc(Nc2c(F)cccc2Cl)c(CC(=O)O)c1 | inactive
20 | COc1ccc(-n2nc(C(F)F)cc2-c2ccc(S(C)=O)cc2)cc1 (stereo not given) | inactive

Row | Compound | Potency
21 | CSSc1ccoc1C | inactive
22 | CC(C)C1CCC(C(=O)N[C@H](Cc2ccccc2)C(=O)O)CC1 (stereo not given in full) | inactive
23 | CC1CCc2nccnc21 (stereo not given) | inactive
24 | Cc1ccc(Cl)cc1N | inactive
25 | CCOC(=O)c1c(N)sc2c1CCN(Cc1ccccc1)C2 | inactive
26 | CCCCOC(=O)CCCCC(=O)OCCCC | inactive
27 | CCN(CC)CCOC(=O)C(c1ccccc1)c1ccccc1 | inactive
28 | O=[N+]([O-])C1(Br)COCOC1 | inactive
29 | O=C1OC(=O)c2c(Br)c(Br)c(Br)c(Br)c21 | inactive
30 | CNCc1ccc(NC(=O)c2c[nH]c3c2C(=O)CCC3)cc1 | inactive
31 | O=C(O)CO | inactive
32 | CCCCCCCCCCCCCCCC(=O)OCC | inactive
33 | CCCCC[C@H](O)/C=C/[C@H]1[C@H](O)CC(=O)[C@@H]1C/C=C\CCCC(=O)O | inactive
34 | CCN(CC)c1cccc(O)c1 | inactive
35 | C[C@H](CS)C(=O)N1CCC[C@H]1C(=O)O | inactive
36 | C1CCCCC1 | inactive
37 | O=C(CCS)OCC(COC(=O)CCS)(COC(=O)CCS)COC(=O)CCS | inactive
38 | Nc1ccc(NC(=O)c2ccc(N)cc2)cc1 | inactive
39 | FC(F)(F)C(F)(F)C(F)(F)C(F)(F)CCI | inactive
40 | CC(=O)NNC(C)=O | inactive
